This passage reports Potency results from PubChem BioAssay AID624288 (National Center for Advancing Translational Sciences (NCATS), 2012).

The structures appear in SMILES notation. About 1,400 (0.41%) of roughly 340,000 compounds were called active. Where a call stands in place of a potency, no number is given. Roughly 4% stayed inconclusive and do not appear here. This is one part of a sample in which actives are shown more often than they occur. The call rests on the fitted dose curve; cell line not stated here.
Potency means the concentration at half of the fitted maximal effect.

The experiment is described as follows: qHTS for Antagonists of gsp, the Etiologic Mutation Responsible for Fibrous Dysplasia/McCune-Albright Syndrome: qHTS. Further: nearly all actives have a fitted effect of over 65% in size. As to conditions: gsp-mutant cells, cAMP HTRF, 30 min; series mostly up to 76.9 µM. An outline of the steps:
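HTRF cAMP read-out (cAMP-d2 plus anti-cAMP antibody-K in lysis buffer, 30 min RT). Before lysis, cells are exposed to compounds with […] for 30 min at 37C in DPBS containing Ca/Mg, BSA and Tween 20.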
Turning to `O=C(Nc1cccc(Br)c1)c1ccc2snnc2c1`, the Potency result is “inactive”.

Take `CN(C(=O)c1cccc(NC(=O)Cc2ccc(NC(=O)C3CCN(C(=O)C4CCCCC4)CC3)cc2)c1)C1CCC1`: the Potency result was “inactive”.

As for `Cc1nnc(SCC(=O)Nc2cccc(N)c2)n1-c1ccccc1`, the Potency entry was “inactive”. The result for `NC(=O)c1ncn([C@@H]2O[C@H](CN=C3NS(=O)(=O)c4ccccc43)[C@@H](O)[C@H]2O)n1` reads “inactive”; that for `CC(C)(C)OC(=O)N1CCC(C(=O)Nc2cccc(C(=O)NCCc3ccccc3)c2)CC1`, “inactive”; that for `CC(=O)N(C1=C(Cl)C(=O)c2ccccc2C1=O)c1ccc(C(=O)O)cc1`, 50.1 µM (active). As for `O=C(O)C(=Cc1ccccc1[N+](=O)[O-])c1ccccc1`, the entry is “inactive”. As for `N#CC1=C(N)Oc2cc(N)ccc2C1c1ccccc1` (stereo not drawn), the entry is “inactive”; as for `O=C(Nc1cccc(S(=O)(=O)Nc2ccc(Cl)cc2)c1)c1ccc2c(c1)OCCO2`, 35.5 µM (active); as for `O=C(CN1CCCCCC1)Nc1ccc(Br)cc1[N+](=O)[O-]`, “inactive”. Consider `O=C(/C=C/c1ccc(Cl)cc1Cl)c1cccnc1`, for which the Potency entry is “inactive”. As for `CSc1nsc(NC(=O)Nc2ccccc2)n1`, the entry is “inactive”; as for `COc1cccc(C=CC(=O)C=CC=Cc2ccccc2)c1`, “inactive”. Regarding `CCc1ccccc1NC(=O)c1ccc2snnc2c1`, the Potency entry is “inactive”.

Regarding `O=C1CC(c2ccccc2)C(c2ccccc2)=NN1` (stereo not drawn), the Potency result was “inactive”. As for `COc1cc2c(cc1OC)C(Cc1cc(OC)c(OC)cc1[N+](=O)[O-])=NCC2`, the entry is “inactive”; as for `NC(=O)C1(Nc2ccc(-c3ccccc3)cc2)CCCC1`, “inactive”; as for `CN(C)C(=S)N=c1ssc(=S)n1Cc1ccco1`, “inactive”. As for `COc1cc(/C=C/CNC[C@H]2O[C@@H](n3cnc(C(N)=O)n3)[C@H](O)[C@@H]2O)ccc1O`, the entry is “inactive”. The result for `CC(=NNC(=S)N1CCCCCC1)c1ccccn1` reads “inactive”.

As to `COc1cccc(CNS(=O)(=O)c2ccc3c(c2)CC(C)N3C(=O)C2CCC2)c1` (stereo not drawn), the Potency entry is “inactive”. `COc1ccc(CNCCCn2cnc3c(OCc4ccccc4)ncnc32)cc1`: the Potency entry is “inactive”. The result for `O=c1[nH]n(-c2ccc([N+](=O)[O-])cc2)c(=O)c2ccccc12` reads “inactive”; that for `CC1CCCCC1NCC(=O)Nc1ccccc1C(=O)Nc1ccccc1` (stereo not drawn), “inactive”. The result for `COc1ccc(-c2nn(-c3ccccc3)cc2/C=C2/SC(=S)N(CCCC(=O)O)C2=O)c(C)c1` reads 31.6 µM (active); that for `COc1ccc(Cn2c(=O)sc3ccccc32)cc1OC`, 11.2 µM (active); that for `Cc1cccc(NC(=S)N2CCC(C(=O)c3ccc(F)cc3)CC2)c1`, “inactive”. As for `O=C(Nc1ccccc1)c1ccc2c(c1)OCCCO2`, the entry is “inactive”; as for `CC(=O)Nc1ccc(C(=O)Nc2cc(S(=O)(=O)N3CCOCC3)ccc2N2CCOCC2)cc1`, “inactive”; as for `Cc1nn(-c2ccccc2)c(C)c1NC(=O)CCl`, “inactive”. For `CC/C(=C\c1ccc(Cl)cc1)c1ccncc1`, the Potency result was “inactive”. As for `COc1cc(/C=N/NC(=O)c2ccc(N3CCCC3=O)cc2)ccc1O`, the entry is “inactive”. As for `CC(=O)c1c(C)[nH]c(C(=O)COC(=O)c2cccc(S(=O)(=O)N(C)c3ccccc3)c2)c1C`, the figure is 31.6 µM (active). Consider `O=C(NNC(=O)c1ccc2ccccc2c1)c1ccc(Cl)cc1`, for which the Potency result is “inactive”. The result for `COc1ccc(S(=O)(=O)N2C[C@H]3CON(C)[C@H]3C[C@H]2c2cccc(Br)c2)cc1` reads “inactive”; that for `Cc1ccc(S(=O)(=O)CCC(=O)OCC(=O)N(C)Cc2ccccc2)cc1`, “inactive”. As for `NC(=O)c1ccc(N2CCCC2)nc1`, the Potency entry is “inactive”.

Regarding `NC(CSC1(c2ccccc2)c2ccccc2-c2ccccc21)C(=O)O` (stereo not drawn), the Potency result was “inactive”. As for `OCC1(CO)CC2(C1)CC(CO)(CO)C2`, the entry is “inactive”; as for `CCOc1ccc(NC(=O)c2nc(SCC)ncc2Cl)cc1`, “inactive”. Consider `Cc1ccc(NC(=O)Nc2cccnc2)cc1`, for which the Potency entry was “inactive”. The result for `N#Cc1c(-c2ccccc2)nc(SCc2ccc([N+](=O)[O-])cc2)[nH]c1=O` reads “inactive”; that for `Cc1ccccc1OCC(=O)Nc1ccc2c(c1)ncn2C`, “inactive”. As for `CCC(=C/c1sc2ccc3ccccc3c2[n+]1C)/C=C1\Sc2ccc3ccccc3c2N1C`, the figure is 35.5 µM (active). The result for `Cc1ccc(SCC(=O)N2CCN(c3ccc(F)cc3)CC2)cc1` reads “inactive”; that for `O=c1c(-c2ccc3c(c2)OCCO3)c(C(F)(F)F)oc2cc(O)cc(O)c12`, 39.8 µM (active). As for `CCOc1ccccc1NC(=S)C(=C([O-])c1ccc2c(c1)OCCO2)[n+]1ccc(CC)cc1`, the Potency result was “inactive”. The result for `Cc1ccccc1OCC(=O)Nc1ccc(N2CCN(C(=O)C(C)C)CC2)c(Cl)c1` reads 31.6 µM (active); that for `c1ccc(CCc2ccccn2)cc1`, “inactive”; that for `CCc1ccc(NC(=O)Nc2ccncc2)cc1`, “inactive”.

Take `Cc1nnc(NC(=O)c2ccc3nccnc3c2)s1`: the Potency entry is “inactive”. As for `NC1=NOC(=O)C1C1CCCCC1` (stereo not drawn), the entry is “inactive”. Consider `Cc1cc(NC(=O)c2cc3ccccc3o2)no1`, for which the Potency result was “inactive”. The result for `CC(=O)N1CCCc2cc(S(=O)(=O)CCC(=O)N3CCN(c4ccccc4)CC3)ccc21` reads “inactive”; that for `COc1cccc(C2c3[nH]c4ccccc4c3CCN2Cc2cccc(C)n2)c1` (stereo not drawn), 39.8 µM (active).

`S=c1[nH]nc(-c2ccncc2)n1/N=C/c1ccccc1Cl`: the Potency entry was “inactive”.

Take `COc1ccc(NC(=O)N2CCCC(c3nc(-c4ccc(F)cc4)no3)C2)cc1` (stereo not drawn): the Potency entry was “inactive”.

For `O=c1c2ccccc2ncn1CCc1ccncc1`, the Potency result was “inactive”. As for `O=[N+]([O-])c1cc([N+](=O)[O-])c(Oc2cc(F)cc(F)c2F)cc1NN1CCCCC1`, the figure is 11.2 µM (active); as for `Cc1ccccc1OCC(=O)Nc1ccc(S(=O)(=O)N2CCOCC2)cc1`, “inactive”. As for `CC(C)(C)S(=O)(=O)N1Cc2cc(CO)cc(CCO)c2[C@H]1CCO`, the entry is “inactive”. As for `O=C(NN=Cc1ccc([N+](=O)[O-])cc1)C1CC1`, the entry is “inactive”; as for `CC1(C)N=C(N)NC(Nc2ccc(Cl)cc2)=N1`, “inactive”; as for `Cc1nn(-c2ccccc2)c(C)c1NC(=O)COC(=O)c1cc(Cl)ccc1O`, “inactive”. As to `Cn1c(=O)n(C)c2cc(/C=N/NC(=O)c3cccc(Br)c3)ccc21`, the Potency entry is “inactive”. As for `COc1ccc(/C=N/Nc2cc(N3CCOCC3)nc(C)n2)c(OC)c1`, the figure is 35.5 µM (active); as for `Cc1cn(C2CC(O)C(CO)O2)c(=O)n(CCCc2ccccc2)c1=O` (stereo not drawn), “inactive”; as for `COc1ccc(OC)c2sc(NC(=O)C3COc4ccccc4O3)nc12` (stereo not drawn), “inactive”. With `OCCN1CCN(CCO)C1=S`, the Potency entry is “inactive”.

For `CNc1nc(=O)n(C2CCCO2)cc1C` (stereo not drawn), the Potency result was “inactive”. As for `c1ccc(CNc2ncnc3[nH]ncc23)cc1`, the entry is “inactive”; as for `COc1ccc(C(=O)NC2CCCc3c2cnn3-c2cccc(C)c2C)c(OC)n1` (stereo not drawn), 39.8 µM (active). As for `COc1ccc(/C=C/C(=O)OCC(=O)N2CCN(S(=O)(=O)c3ccc(C)cc3C)CC2)cc1OC`, the entry is “inactive”. The result for `Nc1nonc1-n1nnc(C(=O)N/N=C/c2c[nH]c3ccccc23)c1-c1ccccc1` reads 31.6 µM (active); that for `O=C(Nc1ccc(NC(=O)c2ccc3c(c2)OCO3)cc1)c1cccc(Cl)c1`, “inactive”; that for `C=C(C)C(=O)Nc1cccc(C(C)=O)c1`, “inactive”.

For `CCN1CCN(Cc2c(O)ccc3c(=O)c(-c4ccc(OC)c(OC)c4)c(C(F)(F)F)oc23)CC1`, the Potency result is “inactive”.

With `O=C1NCC(Nc2ccccc2)C(=O)N1` (stereo not drawn), the Potency result is “inactive”.

Take `Cc1nc2c(C(=O)NCc3ccc4c(c3)OCO4)c[nH]n2c(=O)c1Cc1ccccc1F`: the Potency was 28.2 µM (active). `COc1ccc(-n2cnnc2SCC(=O)Nc2cccc(S(N)(=O)=O)c2)cc1`: the Potency result was “inactive”. Take `O=C1COc2c1ccc(O)c2O`: the Potency entry was “inactive”. The result for `COC(C[C@H](O)CC(=O)[C@@H](C)OCc1ccccc1)OC` reads “inactive”; that for `COc1ccccc1C1/C(=C(/O)c2ccc(OC(C)C)cc2)C(=O)C(=O)N1c1cc(C)on1` (stereo not drawn), 28.2 µM (active). In the case of `Cc1cc(NC(=O)COc2ccccc2C#N)no1`, the Potency is 31.6 µM (active). Turning to `COCCSc1nnc(NC(=O)CCS(=O)(=O)Cc2ccccc2)s1`, the Potency entry is “inactive”. `NS(=O)(=O)c1cccc(NC(=O)CSc2nc3ccccc3n2-c2ccccc2)c1`: the Potency was 28.2 µM (active). As for `CCN1CCN(C(=O)c2ccc(CN(c3ccc(C)c(C)c3)S(C)(=O)=O)cc2)CC1`, the Potency entry is “inactive”. The result for `O=C(Nc1c(Br)cc2c(c1Br)Cc1cc([N+](=O)[O-])ccc1-2)C(Cl)Cl` reads “inactive”.
